Reference: PubChem BioAssay (NCATS)
Records with an inconclusive call do not appear. Active and inactive are the calls of the source. Calls come from the whole dose curve; as a rule, active = well fitted curve in the direction sought with a large enough effect; inconclusive = small, poorly fitted or top-dose-only effect, or another doubt; inactive = no such curve, though single readings can be large; an effect the other way counts as inactive or inconclusive.

Columns and labels:
NIH3T3 = assay: qHTS assay to identify novel small-molecules to repurpose for Merkel cell carcinoma treatment (AID 1296009); details: MCC and control cell lines, CellTiter-Glo viability, 72 h; at 44.8 µM (top of the series) unless noted; note: nearly all actives have a fitted effect of over 60% in size
Outline: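 72 hr, 37 degree celsius; NPC 8-pt / MIPE 11-pt dose response; compound pinned in DMSO; CellTiter-Glo, 10 min RT, luminescence; normalized to no-cell and DMSO controls.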

C33A = assay: Primary qHTS to identify gynecologic anti-cancer compounds using libraries of approved drugs and bioactive compounds (AID 1345084); details: Gynecologic cancer cell panel viability, ATPlite luminescence, 48 h; series mostly up to 57.5 µM; note: % is set by controls: 0 for no effect and ±100 for the full control effect; nearly all actives have a fitted effect of over 55% in size
Outline: (§1)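 48 h compound exposure at 37 C, 5% CO2; five-point qHTS. ATPlite luminescence readout of cell ATP.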

CAOV3 = assay: as above; details: Gynecologic cancer cell panel viability, ATPlite luminescence, 48 h; series mostly up to 57.5 µM
Outline: as §1

CASKI = assay: as above; details: Gynecologic cancer cell panel viability, ATPlite luminescence, 48 h; series mostly up to 57.5 µM
Outline: as §1

Es-2 = assay: as above; details: Gynecologic cancer cell panel viability, ATPlite luminescence, 48 h; series mostly up to 57.5 µM
Outline: as §1

HeLa = assay: as above; details: Gynecologic cancer cell panel viability, ATPlite luminescence, 48 h; series mostly up to 57.5 µM
Outline: as §1

Hek293T = assay: as above; details: Gynecologic cancer cell panel viability, ATPlite luminescence, 48 h, control line for the selectivity index; series mostly up to 57.5 µM
Outline: as §1

JEG-3 = assay: as above; details: Gynecologic cancer cell panel viability, ATPlite luminescence, 48 h; series mostly up to 57.5 µM
Outline: as §1

OV90 = assay: as above; details: Gynecologic cancer cell panel viability, ATPlite luminescence, 48 h; series mostly up to 57.5 µM
Outline: as §1

SKOV3 = assay: as above; details: Gynecologic cancer cell panel viability, ATPlite luminescence, 48 h; series mostly up to 57.5 µM
Outline: as §1

Tov-21-G = assay: as above; details: Gynecologic cancer cell panel viability, ATPlite luminescence, 48 h; series mostly up to 57.5 µM
Outline: as §1

Tov112D = assay: as above; details: Gynecologic cancer cell panel viability, ATPlite luminescence, 48 h; series mostly up to 57.5 µM
Outline: as §1

PA-1 = assay: as above; details: Gynecologic cancer cell panel viability, ATPlite luminescence, 48 h; series mostly up to 57.5 µM
Outline: as §1

COc1ccc2c(c1)OC[C@]1(O)c3cc4c(cc3O[C@H]21)OCO4
inactive: outcome (NIH3T3) | Potency (C33A) | Potency (CAOV3) | Potency (CASKI) | Potency (Es-2) | Potency (HeLa) | Potency (Hek293T) | Potency (JEG-3) | Potency (OV90) | Potency (SKOV3) | Potency (Tov-21-G) | Potency (Tov112D)

Cc1cc(Nc2ncc(Cl)c(Nc3ccccc3S(=O)(=O)C(C)C)n2)c(OC(C)C)cc1C1CCNCC1
inactive: outcome (NIH3T3) | Potency (C33A) | Potency (CAOV3) | Potency (CASKI) | Potency (Es-2) | Potency (HeLa) | Potency (Hek293T) | Potency (JEG-3) | Potency (PA-1) | Potency (Tov-21-G) | Potency (Tov112D)

COC(=O)[C@@]1(O)C=CC[C@@H]2[C@@]3(C)C[C@@H](c4ccoc4)OC(=O)[C@H]3CC[C@]21C
inactive: outcome (NIH3T3) | Potency (C33A) | Potency (CAOV3) | Potency (CASKI) | Potency (Es-2) | Potency (HeLa) | Potency (Hek293T) | Potency (JEG-3) | Potency (OV90) | Potency (SKOV3) | Potency (Tov-21-G) | Potency (Tov112D)

CC1(C)OC(=O)C(OCC2CC2)=C1c1ccc(S(C)(=O)=O)cc1
inactive: outcome (NIH3T3) | Potency (C33A) | Potency (CAOV3) | Potency (CASKI) | Potency (Es-2) | Potency (HeLa) | Potency (Hek293T) | Potency (JEG-3) | Potency (OV90) | Potency (PA-1) | Potency (Tov-21-G) | Potency (Tov112D)

C=Cc1cc(O)cc2nc(-c3ccc(O)c(F)c3)oc12
inactive: outcome (NIH3T3) | Potency (C33A) | Potency (CAOV3) | Potency (CASKI) | Potency (Es-2) | Potency (HeLa) | Potency (Hek293T) | Potency (JEG-3) | Potency (PA-1) | Potency (SKOV3) | Potency (Tov-21-G) | Potency (Tov112D)

COc1cc(C(C)=O)ccc1O[C@@H]1O[C@H](CO[C@@H]2O[C@@H](C)[C@H](O)[C@@H](O)[C@H]2O)[C@@H](O)[C@H](O)[C@H]1O
inactive: outcome (NIH3T3) inactive [at 17.4 µM] | Potency (C33A) | Potency (CAOV3) | Potency (CASKI) | Potency (Es-2) | Potency (HeLa) | Potency (Hek293T) | Potency (JEG-3) | Potency (OV90) | Potency (Tov-21-G) | Potency (Tov112D)

COC(=O)C1=COC(OC2OC(CO)C(O)C(O)C2O)C2C1CC(OC(=O)C(O)CC(=O)O)C2C (stereo unspecified)
inactive: outcome (NIH3T3) inactive [at 17.4 µM] | Potency (C33A) | Potency (CAOV3) | Potency (CASKI) | Potency (Es-2) | Potency (HeLa) | Potency (Hek293T) | Potency (JEG-3) | Potency (OV90) | Potency (PA-1) | Potency (Tov-21-G) | Potency (Tov112D)

C=CC(C)(C)O[C@@H]1O[C@H](CO[C@@H]2OC[C@](O)(CO)[C@H]2O)[C@@H](O)[C@H](O)[C@H]1O
inactive: outcome (NIH3T3) | Potency (C33A) | Potency (CAOV3) | Potency (CASKI) | Potency (Es-2) | Potency (HeLa) | Potency (Hek293T) | Potency (JEG-3) | Potency (OV90) | Potency (PA-1) | Potency (Tov-21-G) | Potency (Tov112D)

N#Cc1ccc2[nH]c(O)c(-c3ccc(CN4CCOCC4)cn3)c2c1
inactive: outcome (NIH3T3) | Potency (C33A) | Potency (CAOV3) | Potency (CASKI) | Potency (Es-2) | Potency (Hek293T) | Potency (JEG-3) | Potency (OV90) | Potency (PA-1) | Potency (SKOV3) | Potency (Tov-21-G) | Potency (Tov112D)

CC1(C)CC(=O)N(CCCCN2CCN(c3ncccn3)CC2)C(=O)C1
inactive: outcome (NIH3T3) | Potency (C33A) | Potency (CAOV3) | Potency (CASKI) | Potency (Es-2) | Potency (HeLa) | Potency (Hek293T) | Potency (JEG-3) | Potency (OV90) | Potency (SKOV3) | Potency (Tov-21-G) | Potency (Tov112D)

CC1CCC2(C(=O)OC3OC(COC4OC(CO)C(O)C(O)C4O)C(O)C(O)C3O)CCC3(C)C(=CCC4C5(C)CCC(O)C(C)(C(=O)O)C5CCC43C)C2C1(C)O (stereo unspecified)
inactive: outcome (NIH3T3) inactive [at 9.27 µM] | activity change, negative = cytotoxicity (C33A) -3.16% [at 11.6 µM] | activity change, negative = cytotoxicity (CAOV3) 16.9% [at 11.6 µM] | activity change, negative = cytotoxicity (CASKI) 8.05% [at 11.6 µM] | activity change, negative = cytotoxicity (Es-2) 5.49% [at 11.6 µM] | activity change, negative = cytotoxicity (HeLa) -4.94% [at 11.6 µM] | activity change, negative = cytotoxicity (Hek293T) 2.24% [at 11.6 µM] | activity change, negative = cytotoxicity (JEG-3) 10.5% [at 11.6 µM] | activity change, negative = cytotoxicity (OV90) 27% [at 11.6 µM] | activity change, negative = cytotoxicity (PA-1) -0.862% [at 11.6 µM] | activity change, negative = cytotoxicity (Tov-21-G) 6.67% [at 11.6 µM] | activity change, negative = cytotoxicity (Tov112D) -8.14% [at 11.6 µM]

CC1CCC23COC(=O)C2=CC(O)CC3C1(C)CCC1=CC(=O)OC1O (stereo unspecified)
inactive: outcome (NIH3T3) | Potency (C33A) | Potency (CAOV3) | Potency (CASKI) | Potency (Es-2) | Potency (HeLa) | Potency (Hek293T) | Potency (JEG-3) | Potency (OV90) | Potency (PA-1) | Potency (Tov-21-G) | Potency (Tov112D)

CC(=O)[C@@H]1CC[C@]2(C(=O)O)CC[C@]3(C)C(CCC4[C@@]5(C)CC[C@H](O)C(C)(C)C5CC[C@]43C)C12 (stereo partly specified)
inactive: outcome (NIH3T3) inactive [at 17.4 µM] | Potency (C33A) | Potency (CAOV3) | Potency (CASKI) | Potency (Es-2) | Potency (HeLa) | Potency (Hek293T) | Potency (JEG-3) | Potency (OV90) | Potency (PA-1) | Potency (Tov-21-G) | Potency (Tov112D)

Cc1cn2c(N)c(Cl)cc(C(=O)NCC3CCN(CC(C)C)CC3)c2n1
inactive: outcome (NIH3T3) | Potency (C33A) | Potency (CAOV3) | Potency (CASKI) | Potency (Es-2) | Potency (HeLa) | Potency (Hek293T) | Potency (JEG-3) | Potency (PA-1) | Potency (SKOV3) | Potency (Tov-21-G) | Potency (Tov112D)
